Experimental data: ChEMBL document CHEMBL4296182, “CO-ADD screening of NIH NCI Diversity Set V”
For part of these data: Measured potencies and affinities stand elsewhere.

Columns and labels:
Staphylococcus aureus = experiment: Antibacterial activity against Staphylococcus aureus MRSA ATCC 43300 (CO-ADD:GP_020); MIC in CAMBH media using NBS plates, by Resazurin F(560/590); format: functional; conditions: Concentration 20 uM, ASSAY_TEST Inhibition of Bacterial Growth, detection method Resazurin, Fluorescence (ex560/em590), MEDIA CAMHB, plate type 384well, CORNING #3640, time 18 hr
Acinetobacter baumannii = experiment: Antibacterial activity against Acinetobacter baumannii ATCC 19606 (CO-ADD:GN_034); MIC in CAMBH media using NBS plates, by Resazurin F(560/590); format: functional; conditions: Concentration 20 uM, ASSAY_TEST Inhibition of Bacterial Growth, detection method Resazurin, Fluorescence (ex560/em590), MEDIA CAMHB, plate type 384well, CORNING #3640, time 18 hr
Escherichia coli = experiment: Antibacterial activity against Escherichia coli ATCC 25922 (CO-ADD:GN_001); MIC in CAMBH media using NBS plates, by Resazurin F(560/590); format: functional; conditions: Concentration 20 uM, ASSAY_TEST Inhibition of Bacterial Growth, detection method Resazurin, Fluorescence (ex560/em590), MEDIA CAMHB, plate type 384well, CORNING #3640, time 18 hr
Klebsiella pneumoniae = conditions: Concentration 20 uM; ASSAY_TEST Inhibition of Bacterial Growth; detection method Absorption (OD600); MEDIA CAMHB; plate type 384well; NBS; CORNING #3640; time 18 hr
Candida albicans = conditions: 20 µM
Cryptococcus neoformans = conditions: Concentration 20 uM; ASSAY_TEST Inhibition of Fungal Growth; detection method Resazurin; Absorption (OD600-OD570); plate type 384well; NBS; CORNING #3640

| Compound | Inhibition (Staphylococcus aureus) | Inhibition (Acinetobacter baumannii) | Inhibition (Escherichia coli) | Inhibition (Klebsiella pneumoniae) | Inhibition (Candida albicans) | Inhibition (Cryptococcus neoformans) |
| --- | --- | --- | --- | --- | --- | --- |
| O=C(O)CCC(=O)c1ccc2ccc3cccc4ccc1c2c34 | -4.99% | 9.69% | -8.48% | 28.79% | 21.7% | -11.75% |
| Cc1ccc(N2CCN(CC(O)COc3cccc(C)c3)CC2)cc1 (stereo not given) | 10.15% | -11.82% | 15.19% | 10.88% | -0.24% | -16.06% |
| Cn1ncc2c(NCc3ccccc3)ncnc21 | 5.23% | -15.8% | 13.47% | 1.24% | -0.05% | -9.92% |
| COc1ccc(NC(=O)N2CCN(C(=O)Nc3ccc(OC)cc3)CC2)cc1 | 0.79% | 9.56% | -5.74% | 5.35% | -1.52% | 3.31% |
| Cc1cc(N2CCN(C)CC2)n2nc(-c3ccc(Cl)cc3)nc2n1 | 10.15% | 8.53% | 12.12% | 20.83% | 5.91% | -6.75% |
| C=CCN=C(NC#N)SC | -6.06% | -0.66% | -1.07% | 5.62% | -0.02% | 0.87% |
| CCOC(=O)Nc1c(Cl)n(C)c(=O)n(C)c1=O | -8.24% | 9.75% | -16.55% | 17.7% | 6.3% | 20.83% |
| CC1=C(C#N)C(C)(C)C(C#N)=C(C)N1 | 13.81% | -13.23% | 8.21% | 8.84% | 0.55% | -14.16% |
| Cc1cc(NC(=O)NC(=O)c2ccccc2NC(=O)C(C)N)ccc1Oc1ncc(Br)cn1.Cl (stereo not given) | 19.83% | -8.48% | 11.58% | 15.35% | -1.4% | -7.47% |
| O=C1C(CO)C(CO)C(CO)C1CO (stereo not given) | 12.78% | -16.04% | 12.18% | 2.22% | -0.61% | -11.22% |
| N#CC1=C(Nc2ccccc2Cl)SC(c2ccccc2O)NC1=O (stereo not given) | 1.74% | -8.74% | 4.44% | 12.14% | 4.82% | -3.28% |
| C1CCc2nc3c(nc2C1)CCCC3 | 13.53% | -4.6% | 11.61% | 13.7% | 1.61% | -2.79% |
| O=C1c2ccccc2C(O)(c2ccccc2)N1c1ccncc1 (stereo not given) | 8.72% | -12.43% | 4.92% | 13.13% | 2.44% | -3.79% |
| CCC(C)Oc1nc2c(c(=O)n(C)c(=O)n2C)n1C (stereo not given) | -1.77% | -5.34% | 12.06% | 2.01% | 1.02% | -11.56% |
| CCCOc1ccc(-c2nc(-c3ccc([N+](=O)[O-])cc3)cs2)cc1 | 9.47% | 16.16% | 3.67% | 10.79% | 5.94% | -3.16% |
| C1COCCN1.O=C(O)C(C=C(Cl)Cl)N1CCOCC1 (stereo not given) | 15.53% | -4.57% | -1.54% | 22.22% | 3.18% | -2.22% |
| COc1ccc(/N=N/c2c(N)n[nH]c2N)cc1 | 9.98% | -10.61% | 6.79% | 12.54% | 3.82% | -6.57% |
| CCN(CC)CCNc1c(C)cc(CO)c(Cl)c1C.O=S(=O)(O)NC1CCCCC1 | 5.65% | -16.4% | 16.33% | 7.45% | 1.43% | -0.32% |
| Clc1ccc(-c2c(C3=NCCCN3)nnn2-c2ccc(Cl)cc2)cc1 | 10.56% | -3.66% | 11.37% | 18% | 1.4% | -5.35% |
| CCCCn1ccnc1C | -0.22% | -5.26% | 4.7% | 8.98% | 0.01% | -3.23% |
| COc1cc(C(=O)c2cocc2C(=O)c2ccc3c(c2)OCO3)cc(OC)c1OC | 27.15% | -6.33% | 12.62% | 6.01% | 3.29% | 14.1% |
| Oc1ccc(-c2nc3ccccc3s2)c(O)c1 | -7.97% | -9.73% | 5.22% | 6.81% | 13.4% | -4.68% |
| O=C1NCCc2c1[nH]c1ccccc21 | -13.58% | -2.97% | -11.15% | 6.5% | 2.99% | -7.2% |
| COc1ccc(-c2cc(-c3ccccc3)c(-c3ccccc3)nn2)cc1 | -3.16% | 8.32% | 6.8% | -1.34% | 2.55% | -12.46% |
| COc1ccc2c(c1)C(=O)C1NC(=O)NC(=O)C1(Br)N2 (stereo not given) | 19.24% | -10.78% | 15.57% | 4.36% | -1.05% | -13.08% |

| Compound | Inhibition (Staphylococcus aureus) | Inhibition (Acinetobacter baumannii) | Inhibition (Escherichia coli) | Inhibition (Klebsiella pneumoniae) | Inhibition (Candida albicans) | Inhibition (Cryptococcus neoformans) |
| --- | --- | --- | --- | --- | --- | --- |
| O=c1[nH]cc(Cl)cc1Cl | 16.39% | -19.78% | 16.35% | 10.84% | -0.92% | 0.46% |
| ON=C(NCc1ccccc1)c1ccccc1 | -15.15% | 6.48% | -18.65% | 2.92% | -0.43% | 19.05% |
| O=c1cc(-c2ccccc2)[nH]c2cc(-c3ccco3)nn12 | 0.84% | -12.67% | 11.9% | 14.24% | -0.13% | -17.18% |
| CC(=O)Nc1ccc(Cc2nc3c(=O)n(C)c(=O)n(C)c3[nH]2)cc1 | 10.98% | -13.87% | 3.26% | 6.41% | 3.5% | -7.42% |
| CN(C)CCCn1c2c3ccccc3ccc2c2oc(=O)c3ccccc3c21.Cl | 14.28% | -7.18% | 12.65% | 11.13% | 0.85% | -2.35% |
| Oc1nccc(SCc2ccc(Cl)cc2Cl)n1 | 9.05% | 6.51% | 5.78% | 11.54% | 6.12% | -13.08% |
| CC1CC(C)(C)C2=NCCN21 (stereo not given) | 12.73% | -16.85% | 7.35% | 11.7% | 5.23% | -11% |
| c1ccc2[nH]c(CCCCCc3nc4ccccc4[nH]3)nc2c1 | 5.94% | 0.02% | -19.74% | 9.39% | 4.8% | 17.08% |
| NNC(=O)CNc1cccc(Br)c1 | 11.03% | 1.39% | 7.55% | 8.17% | 1.56% | -4.46% |
| Cc1nc2ccccc2nc1NS(=O)(=O)c1ccc(N)cc1 | -35.57% | -9.78% | -4.56% | 7.2% | 4.92% | -5.27% |
| CN(C)N1C(=O)c2c(Cl)c(Cl)c(Cl)c(Cl)c2C1=O | 2.83% | 0.5% | 6.02% | 6.84% | 1.54% | 46.33% |
| CCN1CCCCC(=N\O)/C(=N/O)CCCC1 | -0.99% | -8.24% | 1.26% | 23.74% | -0.06% | -7.99% |
| COc1cc2c(=O)n3c4c(cccc4c2cc1OC)CC3 | 9.4% | -8.34% | 13.88% | 1.26% | 1.37% | -14.32% |
| O=C(Oc1cccnc1O)c1cccc(Cl)c1 | -7.64% | 10.47% | 6.47% | 11.85% | 13.4% | -17.52% |
| Clc1nnc2c3ccccc3ccn12 | -3.22% | 2.03% | 3.3% | 8.71% | 1.01% | -9.43% |
| Nc1nc(=S)ss1 | 5.79% | -17.7% | 2.29% | 13.54% | 3.85% | -5.25% |
| O=C(Nc1nc2ccccc2s1)Nc1ccc([N+](=O)[O-])cc1Cl | 3.4% | 12.6% | -5.05% | 8.17% | 4.63% | -2.66% |
| O=C1C2C3C=CC(O3)C2C(=O)N1Nc1ccccc1 (stereo not given) | -4% | 10.94% | -0.67% | 8.39% | 1.05% | -2.5% |
| COc1ccc(NC2=CC(=S)NC(C)(C)C2)cc1 | 11.18% | -15.84% | 12.98% | 4.99% | 2.09% | -8.08% |
| O=C(O)C1=NN(c2cc(Cl)c(S(=O)(=O)O)cc2Cl)C(=O)C1 | 10.8% | 12.97% | 19.15% | 14.41% | 2.3% | -14.45% |
| O=C(Cn1nnc(N2CCCCC2)n1)N/N=C/c1ccccc1O | 17.81% | 3.41% | 7.77% | 2.1% | -0.19% | -9.12% |
| O=S(=O)(Oc1ccc(Cl)cc1)c1cccc2cccnc12 | 11.37% | -12.19% | 8.94% | 7.96% | -1.21% | -3.12% |
| c1ccc2c(c1)cnc1ccccc12 [PHENANTHRIDINE] | 1.61% | -6.38% | 4.54% | 11.56% | 4.34% | -7.16% |
| CC(C)C(=O)c1ccc(O)c(O)c1 | -0.55% | -3.52% | -12.2% | 9.02% | 3.31% | 21.92% |
| CC(C)(C)n1nc(C2CC2)cc1NC(=O)Nc1ccc(Cl)cc1 | 0.51% | 11.57% | -11.06% | 6.85% | 4.6% | 3.95% |
